Screening results from PubChem BioAssay.
CBX7 inh – CBX7 inhibition, primary AlphaScreen. AlphaScreen His6-CBX7 / biotin-H3K27me3 peptide binding; active compounds read low. normalised signal (fraction of DMSO) (no concentration beside the values). actives 1.1% (n = 66,000); in the data active = normalised signal below about 0.5
Target sequence (O95931 whole entry, looked up): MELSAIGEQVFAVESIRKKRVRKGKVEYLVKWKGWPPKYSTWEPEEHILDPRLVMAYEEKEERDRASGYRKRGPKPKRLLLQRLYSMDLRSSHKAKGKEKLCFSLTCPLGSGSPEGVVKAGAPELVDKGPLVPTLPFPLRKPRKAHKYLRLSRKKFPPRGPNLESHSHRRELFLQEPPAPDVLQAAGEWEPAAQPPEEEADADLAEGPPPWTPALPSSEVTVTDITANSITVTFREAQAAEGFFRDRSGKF
Active calls of the source: *. The full list was thinned out, with hits kept by preference.

How did CN1CCN(C(=O)CN2C(=O)CCSc3ccccc32)CC1 do in these assays?
CBX7 inh: 1.2

How did CCCNC(=O)c1ccc2c(c1)ncn2-c1cccc(F)c1 do in these assays?
CBX7 inh: 0.94

Results for Cc1ccc(NC(=O)CSc2nccn2-c2ccc(Cl)cc2)cc1 ?
CBX7 inh: 0.91

Results for COc1ccc(-n2nc3c(c2NC(=O)c2c(F)cccc2F)CSC3)cc1 ?
CBX7 inh: 0.87

Results for O=C(NCC1CCCO1)c1ccc2c(c1)ncn2-c1ccc(F)c(F)c1 (configuration not stated) ?
CBX7 inh: 1

How did Cc1ccc(N(CC(=O)Nc2ccc(F)c(Cl)c2)S(=O)(=O)c2c(C)nn(C)c2C)cc1 do in these assays?
CBX7 inh: 1.1

How did O=C1CN(C(=O)C2CCCCC2)C(c2ccccc2)c2cc(Cl)ccc2N1 (configuration not stated) do in these assays?
CBX7 inh: 0.94

What do the screens show for `O=c1c2ccccc2nc(-c2ccccc2F)n1Cc1ccccc1Cl`?
CBX7 inh: 1.2

Results for O=C(c1ccc2c(c1)N(Cc1ccc(F)cc1)C(=O)c1ccccc1S2(=O)=O)N1CCOCC1 ?
CBX7 inh: 0.92

Results for Cn1c(C(=O)NCCc2ccc(S(N)(=O)=O)cc2)cc2sc(Cl)cc21 ?
CBX7 inh: 0.95

Results for CC(C)c1ccc(CNc2ccc3c(c2)ncn3C(C)(C)C)cc1 ?
CBX7 inh: 0.29*

How did COc1ccccc1-n1cnc2cc(NCc3ccc(Cl)cc3)ccc21 do in these assays?
CBX7 inh: 0.71

What do the screens show for `COc1ccc(-c2nc3ccccn3c2Nc2ccc3c(c2)OCCO3)cc1`?
CBX7 inh: 0.71

What do the screens show for `COc1ccc(NC2c3ccccc3C(=O)N2c2ccc(Cl)cc2)cc1OC` (configuration not stated)?
CBX7 inh: 0.54

What do the screens show for `COc1ccc(-c2csc(Nc3ccccc3OC)n2)cc1`?
CBX7 inh: 0.93

What do the screens show for `COc1ccc(-c2nc3cnccn3c2NC2CCCCC2)cc1`?
CBX7 inh: 1.3

Results for COc1ccc(-c2nnc(NC(=O)c3ccc(S(=O)(=O)N4CCCC4)cc3)o2)c(OC)c1 ?
CBX7 inh: 0.83

What do the screens show for `O=C1c2ccccc2C(Nc2ccccn2)N1Cc1ccccc1` (configuration not stated)?
CBX7 inh: 0.91

How did CCc1nnc(NC(=O)c2ccc(S(=O)(=O)N(C)Cc3ccccc3)cc2)o1 do in these assays?
CBX7 inh: 0.43*

What do the screens show for `COC(=O)c1c[nH]n2c(NC3CCC(C)CC3)c(-c3ccc(OC(C)C)c(OC)c3)nc12` (configuration not stated)?
CBX7 inh: 0.12*

How did CN(CC(=O)NC1CCCCC1)S(=O)(=O)c1cnc[nH]1 do in these assays?
CBX7 inh: 1.1

How did COc1ccc(NC(CNS(=O)(=O)c2ccc(Cl)cc2)c2ccccc2)cc1 (configuration not stated) do in these assays?
CBX7 inh: 0.54

What do the screens show for `N=c1n(Cc2ccccc2)c2ccccc2n1CC(O)c1ccc(Br)cc1` (configuration not stated)?
CBX7 inh: 0.96

What do the screens show for `O=C(Cn1nc(Cc2cccnc2)c2ccccc2c1=O)N1CCC(Cc2ccccc2)CC1`?
CBX7 inh: 0.83

Results for COc1ccc(Cl)cc1S(=O)(=O)NCCc1c(C)[nH]c2ccc(F)cc12 ?
CBX7 inh: 0.92

What do the screens show for `O=C(CN1CCCCCC1)Nc1c2c(nc3c1CCC3)CCCC2`?
CBX7 inh: 0.074*

Results for COc1ccc(CN2C(=O)c3cccnc3C2O)cc1 (configuration not stated) ?
CBX7 inh: 0.01*

How did CC1CCCCN1S(=O)(=O)c1ccc(C(=O)Nc2nc(-c3ccncc3)cs2)cc1 (configuration not stated) do in these assays?
CBX7 inh: 1

Results for CCOc1ccc(C(=O)Nc2c3c(nn2-c2ccc(Cl)cc2)CSC3)cc1 ?
CBX7 inh: 1

How did COc1ccccc1CNC(=O)c1sc2ncn(CC(=O)N3CCCCC3)c(=O)c2c1C do in these assays?
CBX7 inh: 1

Results for COc1ccc(-c2nc3c(C)cccn3c2Nc2ccc(C)cc2)cc1 ?
CBX7 inh: 0.51

Results for Cc1cc(C)cc(NC(=O)CC2Oc3ccccc3NC2=O)c1 (configuration not stated) ?
CBX7 inh: 1.3

Results for CCC1Oc2ccc(Cl)cc2N(CC(=O)NCCN(C)C)C1=O (configuration not stated) ?
CBX7 inh: 0.87

What do the screens show for `CN1CCN(c2nc3ccccc3nc2NS(=O)(=O)c2ccc(Br)cc2)CC1`?
CBX7 inh: 0.83

How did CCOC(=O)c1cnc2ccc(OCC)cc2c1Nc1ccc(C)c(C)c1 do in these assays?
CBX7 inh: 1.2

Results for CCOc1ccccc1NC(=O)CSc1nccn1-c1ccc(Cl)cc1 ?
CBX7 inh: 0.31*

Results for Cc1c(NC(=O)c2ccccc2F)cccc1-c1nc2cc(Cl)ccc2o1 ?
CBX7 inh: 1.1

What do the screens show for `Fc1cccc(Cl)c1-c1noc(-c2cc(-c3ccncc3)nc3ccccc23)n1`?
CBX7 inh: 0.92

Results for CCOC(=O)c1cnc2ccc(OCC)cc2c1Nc1ccc(OCC)cc1 ?
CBX7 inh: 1.1

How did Cc1cc(C)cc(NC(=O)CSc2nccn2-c2ccc(Cl)cc2)c1 do in these assays?
CBX7 inh: 0.42*

How did CCC(=O)N1CCc2cc(S(=O)(=O)NCCC(=O)N3CCN(c4ccccc4F)CC3)ccc21 do in these assays?
CBX7 inh: 1

What do the screens show for `Cc1ccc2c(c1)c(-c1ccccc1)c(-c1ccccc1)n2CC(O)CN1CCOCC1` (configuration not stated)?
CBX7 inh: 0.89

Results for CCOC(=O)c1c(NC(=O)c2ccc(OC)cc2)sc(C)c1C ?
CBX7 inh: 1.1

Results for CCOc1ccc(Nc2nc(-c3ccccn3)cs2)cc1 ?
CBX7 inh: 0.018*

Results for CCCc1nc(Nc2nc3ccccc3o2)ncc1C(=O)OCC ?
CBX7 inh: 1.1

How did c1ccn2c(Nc3ccc4c(c3)OCCO4)c(-c3ccc(N4CCOCC4)cc3)nc2c1 do in these assays?
CBX7 inh: 1

What do the screens show for `COc1cccc(OC)c1C(=O)Nc1cccc(Oc2ccc3c(c2)C(=O)N(c2ccccc2)C3=O)c1`?
CBX7 inh: 0.99

Results for CCN(CC)S(=O)(=O)c1ccc(C(=O)Nc2nnc(COC)o2)cc1 ?
CBX7 inh: 0.024*

Results for O=C(CS(=O)(=O)c1nc(-c2ccccc2)cn1-c1ccc(Cl)cc1)Nc1ccccc1 ?
CBX7 inh: 0.86

How did CCOc1ccc(-n2c(-c3ccc(OC)cc3)cc3c2CC(C)(C)CC3=O)cc1 do in these assays?
CBX7 inh: 0.4*

What do the screens show for `CCOc1ccc2nc(N3CCCC(C(=O)NCCCN4CCN(C)CC4)C3)sc2c1` (configuration not stated)?
CBX7 inh: 0.44*

What do the screens show for `CC1CCN(c2oc(COc3ccc(Cl)cc3)nc2C#N)CC1`?
CBX7 inh: 0.36*

How did CCOC(=O)c1cnc2ccc(OC)cc2c1Nc1ccc(OC)cc1 do in these assays?
CBX7 inh: 0.58

What do the screens show for `O=C(Cc1ccc(NC2=NC3CS(=O)(=O)CC3S2)cc1)N1CCCC1` (configuration not stated)?
CBX7 inh: 1

What do the screens show for `COc1ccc(-c2csc(Nc3cccc(C(F)(F)F)c3)n2)cc1F`?
CBX7 inh: 0.75

How did CCN(c1ccccc1)S(=O)(=O)c1ccc(C(=O)Nc2nnc(C)o2)cc1 do in these assays?
CBX7 inh: 0.052*
